In PubChem BioAssay (NCATS):
Records with an inconclusive call do not appear. A call without a number means that no potency is given here. The source made the active and inactive calls. Calls follow the shape of the dose curve; as a rule, active = well fitted inhibition curve with a large enough effect; inconclusive = small, poorly fitted or top-dose-only effect; inactive = no such curve, though single readings can be large or run the other way.

What was measured:
[1] = tested on: Zika virus NS2B-NS3 protease (unlinked complex); test: Primary screen GU Rhodamine qHTS for Zika virus inhibitors: Unlinked NS2B-NS3 protease assay (AID 1347159); also: nearly all actives have a fitted effect of over 60% in size; also: potency is read from the fitted curve at half-maximal effect
How it was run: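 A qHTS format was used, with compound concentrations ranging up to 114 microM. Each compound was preincubated with 25 nM NS2B-NS3 protease, and the substrate was then added at 1.5 microM. Curves were fitted with a 4-parameter Hill model.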

[2] = tested on: Zika virus NS2B-NS3 protease (linked construct); test: Primary screen NINDS Rhodamine qHTS for Zika virus inhibitors (AID 1347160); also: nearly all actives have a fitted effect of over 55% in size
How it was run: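 Kinetic fluorescence (Ex 480 nm, Em 540 nm) over 15 min with 1.5 microM Rhodamine110 peptide and 25 nM linked protease.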

| SMILES | Potency [1] | Potency [2] |
| --- | --- | --- |
| C=C[C@H]1[C@H](O[C@@H]2O[C@H](CO)[C@@H](O)[C@H](OC(=O)/C=C/c3ccc(O)c(OC)c3)[C@H]2O)OC=C2C(=O)OCC[C@]21O | inactive | inactive |
| C[C@@H]1C[C@@H](O)[C@@]2(CO)C(CO)=CCC[C@@H]2[C@@]12C[C@@H](c1ccoc1)OC2=O | inactive | inactive |
| CC1=CC[C@@]2(C)CC[C@@](O)(C(C)C)[C@@H]2[C@@H](O)C1 | inactive | inactive |
| COc1ccc([C@H]2OC[C@H]3[C@@H]2CO[C@@H]3c2ccc(O[C@@H]3O[C@H](CO)C(O)[C@H](O)[C@H]3O)c(OC)c2)cc1OC (stereo not given in full) | inactive | inactive |
| C=C1CCC2[C@](C)(CCC[C@]2(C)C(=O)O)[C@H]1CC/C(C)=C/C(=O)OC (stereo not given in full) | 12.6 µM (active) | inactive |
| CC(=O)O[C@H]1[C@H](O[C@H]2CC[C@]34C[C@]35CC[C@]3(C)[C@@H]([C@@]6(C)CC[C@@H](C(C)(C)O)O6)[C@@H](O)C[C@@]3(C)[C@@H]5C[C@H](O[C@@H]3O[C@H](CO)[C@@H](O)[C@H](O)[C@H]3O)[C@H]4C2(C)C)OC[C@@H](OC(C)=O)[C@@H]1O | inactive | inactive |
| COC(=O)C1=COC(O[C@@H]2O[C@H](CO)[C@@H](O)[C@H](O)[C@H]2O)C2C(C)C(=O)CC12 (stereo not given in full) | inactive | inactive |
| COC(=O)C1=COC(O[C@@H]2O[C@H](CO)[C@@H](O)[C@H](O)[C@H]2O)/C(=C\COC(=O)/C=C/c2ccccc2)C1CC(=O)OCCc1ccc(O)cc1 (stereo not given in full) | inactive | inactive |
| C=CC(C)(CCC=C(C)C)O[C@@H]1O[C@H](CO)[C@@H](O)[C@H](O)[C@H]1O (stereo not given in full) | inactive | inactive |
| O=C(O)c1ccc(NC(=O)[C@H](CC2CCCC2)n2cnc(C(F)(F)F)c2)nc1 | inactive | inactive |
| CC1(C(=O)O)CCCC2(C)C3CCC4CC3(CCC12)CC4(O)CO (stereo not given) | inactive | inactive |
| CC1=C(C(=O)OC2OC(COC3OC(CO)C(O)C(O)C3O)C(O)C(O)C2O)C(C)(C)CCC1 (stereo not given) | inactive | inactive |
| O=C(NC/C=C/CN1CCN(c2cccc(Cl)c2Cl)CC1)c1ccc(-c2ccccn2)cc1 | inactive | inactive |
| CC1=C2C[C@@]3(C)C(CCC[C@@H]3C)C(O)C2(O)OC1=O (stereo not given in full) | inactive | inactive |
| COc1cn(-c2ccc(-n3cccn3)cc2F)nc(-c2ccnn2-c2ccccc2)c1=O | inactive | inactive |
| CCC(C)C(=O)O[C@H]1C[C@](C)(O)[C@]23OC(C)(C)[C@H](C[C@H](OC(=O)c4ccccc4)[C@]2(COC(C)=O)[C@H]1OC(=O)C(C)CC)[C@H]3OC(C)=O (stereo not given in full) | inactive | inactive |
| COc1cc(OC)cc(-c2ccc3c(-c4ccc(F)cc4)[nH]nc3n2)c1 | inactive | inactive |
| COc1cc(/C=C/CO[C@@H]2O[C@H](CO)[C@@H](O)[C@H](O)[C@H]2O)cc(OC)c1O[C@@H]1O[C@H](CO)[C@@H](O)[C@H](O)[C@H]1O | inactive | inactive |
| CC(C)C1(O)NC(=O)C(CC2(O)c3ccccc3N3C(=O)C(C)(C)NC32)n2c1nc1ccccc1c2=O (stereo not given) | inactive | inactive |
| C[C@@H]1O[C@@H](O[C@H]2[C@@H]3C=CO[C@@H](O[C@@H]4O[C@H](CO)[C@@H](O)[C@H](O)[C@H]4O)[C@@H]3[C@@]3(CO)O[C@@H]23)[C@H](O)[C@H](O)[C@H]1OC(=O)/C=C/c1ccc(O)cc1 | inactive | inactive |
| CC1(C(=O)O)CCCC2(C)C3CCC4CC3(CCC12)CC4C(=O)O (stereo not given) | inactive | inactive |
| C=C(CCO)C(=O)OCC1OCC(OC(=O)C(=C)CCO[C@@H]2O[C@H](COC(=O)C(=C)CCO[C@@H]3O[C@H](CO)[C@@H](O)[C@H](O)[C@H]3O)[C@@H](O)[C@H](O)[C@H]2O)C(O)C1O (stereo not given in full) | inactive | inactive |
| COc1ccc2c(c1)N1C(=O)C[C@@]34C=CC[N@+]5([O-])CC[C@H]2[C@H](CC3)[C@@]145 | inactive | inactive |
| C/C=C(\C)C(=O)OC1C2(O)CC3=C4CC(=O)OC(c5ccoc5)C4(C)CCC3C(C)(C2=O)C(C(OC(C)=O)C(=O)OC)C1(C)C (stereo not given) | inactive | inactive |
| COC(=O)C1=CO[C@@H](O[C@@H]2O[C@H](CO)[C@@H](O)[C@H](O)[C@H]2O)[C@@H]2[C@@H](C)[C@@H](OC(=O)/C=C/c3ccccc3)[C@@H](O)[C@H]12 | inactive | inactive |
| COc1cc(/C=C/C(=O)O[C@H]2[C@@H]3C=CO[C@@H](O[C@@H]4O[C@H](CO)[C@@H](O)[C@H](O)[C@H]4O)[C@@H]3[C@@]3(CO)O[C@@H]23)ccc1O | inactive | inactive |
| C/C(=C\CO)CC/C=C(\C)C(=O)O[C@@H]1O[C@H](CO)[C@@H](O)[C@H](O)[C@H]1O | inactive | inactive |
| C[C@@H]1O[C@@H](O[C@@H]2\C=C/C=C\C=C/C=C\C[C@H](C)OC(=O)/C=C\[C@H]3O[C@@H]3C[C@H](O)C[C@]3(O)C[C@@H](O)[C@@H](C(=O)O)[C@H](C2)O3)[C@H](O)[C@H](N)[C@@H]1O | inactive | inactive |
| O=C(OCC1=CC(Cl)C(O)C(OC(=O)c2ccccc2)C1O)c1ccccc1 (stereo not given) | inactive | inactive |
| COC1OC(=O)C2=C1C1(C)CCCC(C)(C)C1CC2O (stereo not given) | inactive | inactive |
